Test results reported in PubChem BioAssay (EPA / NIEHS).
Inconclusive results are not listed. The source holds several records for some structures; these can differ, active in one and inactive in another. Active and inactive are the calls of the source. Rule for the calls, unless noted: active = hit-call score of the fitted dose curve at least 0.9, where 1 is the maximum; inconclusive = response in the unintended direction; inactive = score below 0.9.

What was measured:
[1] = BSK_3C_VCAM1: BioMAP Diversity Plus: 3C Assay for Vascular cell adhesion molecule 1 (VCAM1) Biomarker Activity (AID 2282999; active = hit-call score of the fitted dose curve at least 0.9, where 1 is the maximum; inactive = score below 0.9); settings: BioMAP 3C HUVEC, VCAM1 ELISA, cytokine-stimulated; actives raise or lower the signal
How it was run: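 Vascular primary endothelium (human umbilical vein) was exposed to chemicals and assayed 24 h later. VCAM-1 levels came from ELISA, with DMSO serving as baseline for bidirectional fitting.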

[2] = BSK_4H_Eotaxin3: BioMAP Diversity Plus: 4H Assay for Eotaxin 3 Biomarker Activity (AID 2283000; active = hit-call score of the fitted dose curve at least 0.9, where 1 is the maximum; inactive = score below 0.9); settings: primary human endothelial cells (HUVEC); actives raise or lower the signal
How it was run: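 Human umbilical vein endothelial cells (BSK_4H system) dosed with test chemical; Eotaxin-3 (CCL26) measured by ELISA 24 h after dosing. Bidirectional curve fitting relative to DMSO negative control as baseline.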

[3] = target: human Peroxisome Proliferator-activated Receptor alpha (PPARa), PPARA (gene 5465) (UniProt Q07869); assay: ATG_PPARa_TRANS: Attagene TRANS-FACTORIAL HepG2 Assay for human Peroxisome Proliferator-activated Receptor alpha (PPARa) (AID 2283001)
How it was run: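 Exposure: 24 h, transiently transfected HepG2 cells. Endpoint: GAL4-UAS reporter mRNA, RT-PCR with capillary electrophoresis fluorescence. Baseline: DMSO; increases fitted.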

[4] = read-out: Intercellular Adhesion Molecule 1 (ICAM1), ICAM1 (gene 3383); assay: BSK_3C_ICAM1: BioMAP Diversity Plus: 3C Assay for Intercellular Adhesion Molecule 1 (ICAM1) Biomarker Activity (AID 2283003; active = hit-call score of the fitted dose curve at least 0.9, where 1 is the maximum; inactive = score below 0.9); settings: primary human endothelial cells (HUVEC); actives raise or lower the signal
How it was run: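 ELISA read-out of ICAM-1; HUVEC (primary human), 3C system, 24 h post-dosing; bidirectional fit vs DMSO baseline.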

[5] = target: human Retinoic Acid Receptor beta (RARb), RARB (gene 5915) (UniProt P10826); assay: ATG_RARb_TRANS: Attagene TRANS-FACTORIAL HepG2 Assay for human Retinoic Acid Receptor beta (AID 2283004)
How it was run: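 Induction of reporter mRNA from a chimeric RARb-Gal4 construct was measured by RT-PCR, FAM labelling, HpaI digestion and capillary electrophoresis. Measurements followed 24 h compound treatment of transiently transfected human HepG2 liver cells, with DMSO as baseline.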

[6] = BSK_3C_Proliferation: Cell Proliferation Assessment in the BioMAP Diversity Plus: 3C Assay (AID 2283006; active = hit-call score of the fitted dose curve at least 0.9, where 1 is the maximum; inactive = score below 0.9;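 for AC50: potency may reflect either rise or fall in cell number versus DMSO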); settings: primary human endothelial cells (HUVEC)
How it was run: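 HUVEC, sub-confluent; 48 h chemical exposure; 10% TCA fix, 0.1% SRB stain, A560 total protein. Gain or loss of signal fitted both directions vs DMSO control.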

[7] = target: Nuclear receptor subfamily 1 group I member 2 (Homo sapiens) (UniProt O75469); assay: ATG_PXR_TRANS: Attagene TRANS-FACTORIAL HepG2 Assay for human Pregnane X Receptor (PXR) (AID 2283008)
How it was run: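 Trans-factorial format: exogenous NR-Gal4 fusion activity, not endogenous factor, in transfected human HepG2 liver cells. After 24 h dosing, RNA isolated, reverse-transcribed, amplified and resolved by capillary electrophoresis; induction scored versus DMSO.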

[8] = target: human RAR-related Orphan Receptor gamma (RORg), RORC (gene 6097) (UniProt P51449); assay: ATG_RORg_TRANS: Attagene TRANS-FACTORIAL HepG2 Assay for human RAR-related Orphan Receptor gamma (RORg) (AID 2283011)
How it was run: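 Reporter transcripts from a transfected RORg-GAL4 chimera in HepG2 cells were quantified 24 h after dosing by RT-PCR, 6-FAM labelling, HpaI digestion and capillary electrophoresis; increases over DMSO baseline were fitted.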

[9] = read-out: E-selectin (Homo sapiens) (UniProt P16581); assay: BSK_3C_Eselectin: BioMAP Diversity Plus: 3C Assay for Eselectin Biomarker Activity (AID 2283015; active = hit-call score of the fitted dose curve at least 0.9, where 1 is the maximum; inactive = score below 0.9); settings: primary human endothelial cells (HUVEC); actives raise or lower the signal
How it was run: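 E-selectin ELISA readout, fitted bidirectionally relative to DMSO, taken 24 h post-dosing in HUVEC cultures of the 3C system. Overt cytotoxicity tracked with sulforhodamine B staining of parallel wells.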

[10] = read-out: Interleukin-1 alpha (IL1a), IL1A (gene 3552); assay: BSK_BE3C_IL1a: BioMAP Diversity Plus: BE3C Assay for Interleukin-1 alpha (IL1a) Biomarker Activity (AID 2283016; active = hit-call score of the fitted dose curve at least 0.9, where 1 is the maximum; inactive = score below 0.9); settings: primary human bronchial epithelial cells; actives raise or lower the signal
How it was run: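 ELISA read-out of IL-1a from human lung bronchial epithelial primary cells, 24 h post-dose. Gain or loss of signal fitted relative to DMSO negative control.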

[11] = read-out: Monocyte Chemoattractant Protein-1 (MCP1), CCL2 (gene 6347); assay: BSK_3C_MCP1: BioMAP Diversity Plus: 3C Assay for Monocyte Chemoattractant Protein-1 (MCP1) Biomarker Activity (AID 2283017; active = hit-call score of the fitted dose curve at least 0.9, where 1 is the maximum; inactive = score below 0.9); settings: primary human endothelial cells (HUVEC); actives raise or lower the signal
How it was run: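 MCP-1 was measured by ELISA 24 h after dosing in primary HUVEC 3C cultures and fitted in both directions relative to DMSO; cytotoxicity was checked by SRB total-protein staining in parallel wells.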

[12] = read-out: Monocyte Chemoattractant Protein-1 (MCP1), CCL2 (gene 6347); assay: BSK_4H_MCP1: BioMAP Diversity Plus: 4H Assay for Monocyte Chemoattractant Protein-1 (MCP1) Biomarker Activity (AID 2283018; active = hit-call score of the fitted dose curve at least 0.9, where 1 is the maximum; inactive = score below 0.9); settings: primary human endothelial cells (HUVEC); actives raise or lower the signal
How it was run: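 HUVEC primary cells, 24 h post-dose, MCP-1 by ELISA. Gain or loss of signal fitted bidirectionally vs DMSO baseline. Cytotoxicity: SRB stain (0.1% after 10% TCA fixation), read 560 nm, parallel cultures.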

[13] = target: Peroxisome proliferator-activated receptor gamma (Homo sapiens) (UniProt P37231); assay: ATG_PPARg_TRANS: Attagene TRANS-FACTORIAL HepG2 Assay for human Peroxisome Proliferator-activated Receptor-gamma (PPARg) (AID 2283007)
How it was run: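 Transient transfection of HepG2 with GAL4-UAS-driven reporter units; chemical dosing 24 h; total RNA → oligo(dT) RT → PCR with reporter primers → 6-FAM primer extension → HpaI digest 2 h 37 C → capillary electrophoresis. Positive direction vs DMSO.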

[14] = target: human RAR-related Orphan Receptor beta (RORb), RORB (gene 6096) (UniProt Q92753); assay: ATG_RORb_TRANS: Attagene TRANS-FACTORIAL HepG2 Assay for human RAR-related Orphan Receptor beta (RORb) (AID 2283010)
How it was run: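 HepG2, transient MRTU transfection (GAL4-UAS reporters, exogenous NR-Gal4 chimeras); 24 h compound exposure; total RNA → RT-PCR → 6-FAM primer extension → HpaI digest → CE fluorescence. Positive direction vs DMSO baseline.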

[15] = target: Retinoic acid receptor RXR-alpha (Homo sapiens) (UniProt P19793); assay: ATG_RXRa_TRANS: Attagene TRANS-FACTORIAL HepG2 Assay for human Retinoid X Receptor alpha (RXRa) (AID 2283012)
How it was run: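 Read-out: fluorescent reporter-transcript fragments quantified by capillary electrophoresis after RT-PCR. Transiently transfected HepG2 cells carrying GAL4-UAS reporters and NR-GAL4 chimeras were exposed to chemical for 24 h; activity scored as increase over DMSO.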

[16] = target: human Peroxisome Proliferator-activated Receptor delta (PPARd), PPARD (gene 5467) (UniProt Q03181); assay: ATG_PPARd_TRANS: Attagene TRANS-FACTORIAL HepG2 Assay for human Peroxisome Proliferator-activated Receptor delta (PPARd) (AID 2283002)
How it was run: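 Multiplexed trans-activation format: HepG2 liver cells expressing exogenous NR-Gal4 chimeras and GAL4-UAS reporters were exposed for 24 h. Reporter mRNA was detected by RT-PCR with capillary electrophoresis fluorescence; activity fitted as gain of signal relative to DMSO.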

[17] = target: human Retinoic Acid Receptor gamma (RARg), RARG (gene 5916) (UniProt P13631); assay: ATG_RARg_TRANS: Attagene TRANS-FACTORIAL HepG2 Assay for human Retinoic Acid Receptor gamma (RARg) (AID 2283009)
How it was run: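 Readout: reporter transcript levels via RT-PCR, 6-FAM primer-extension labelling, HpaI digestion and capillary electrophoresis. Cells: HepG2 carrying transfected RARg-GAL4 chimera plus UAS reporter set. Dosing 24 h; DMSO negative control.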

[18] = target: human Retinoid X Receptor beta (RXRb), RXRB (gene 6257) (UniProt P28702); assay: ATG_RXRb_TRANS: Attagene TRANS-FACTORIAL HepG2 Assay for human Retinoid X Receptor beta (RXRb) (AID 2283013)
How it was run: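 Read-out: reporter mRNA induction via RT-PCR plus capillary electrophoresis fluorescence, analysed as signal increase relative to DMSO. Cells were human HepG2, transiently transfected with GAL4-UAS reporter constructs and chimeric receptor-Gal4 fusions, dosed for 24 h.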

[19] = target: human Thyroid Receptor alpha (THRa1), THRA (gene 7067) (UniProt P10827); assay: ATG_THRa1_TRANS: Attagene TRANS-FACTORIAL HepG2 Assay for human Thyroid Receptor alpha (THRa1) (AID 2283014)
How it was run: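 Transcripts from GAL4-UAS-driven reporters, measured after 24 h compound exposure by RT-PCR plus capillary electrophoresis of 6-FAM-labeled fragments, were fitted for gain of signal relative to DMSO. Cells: transiently transfected HepG2 expressing NR-Gal4 chimeras.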

[20] = target: Retinoic acid receptor alpha (Homo sapiens) (UniProt P10276); assay: ATG_RARa_TRANS: Attagene TRANS-FACTORIAL HepG2 Assay for human Retinoic Acid Receptor alpha (RARa) (AID 2283005)
How it was run: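 HepG2 cells transiently transfected with multiple reporter units expressing chimeric RARα-GAL4 fusion, with GAL4-UAS-driven reporters. After 24 h compound exposure, reporter mRNA induction quantified by RT-PCR and capillary electrophoresis with fluorescent labeling; gain-of-signal fitted relative to DMSO control.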

Measured: AC50

Chain of E-selectin (Homo sapiens) (P16581 whole entry, looked up): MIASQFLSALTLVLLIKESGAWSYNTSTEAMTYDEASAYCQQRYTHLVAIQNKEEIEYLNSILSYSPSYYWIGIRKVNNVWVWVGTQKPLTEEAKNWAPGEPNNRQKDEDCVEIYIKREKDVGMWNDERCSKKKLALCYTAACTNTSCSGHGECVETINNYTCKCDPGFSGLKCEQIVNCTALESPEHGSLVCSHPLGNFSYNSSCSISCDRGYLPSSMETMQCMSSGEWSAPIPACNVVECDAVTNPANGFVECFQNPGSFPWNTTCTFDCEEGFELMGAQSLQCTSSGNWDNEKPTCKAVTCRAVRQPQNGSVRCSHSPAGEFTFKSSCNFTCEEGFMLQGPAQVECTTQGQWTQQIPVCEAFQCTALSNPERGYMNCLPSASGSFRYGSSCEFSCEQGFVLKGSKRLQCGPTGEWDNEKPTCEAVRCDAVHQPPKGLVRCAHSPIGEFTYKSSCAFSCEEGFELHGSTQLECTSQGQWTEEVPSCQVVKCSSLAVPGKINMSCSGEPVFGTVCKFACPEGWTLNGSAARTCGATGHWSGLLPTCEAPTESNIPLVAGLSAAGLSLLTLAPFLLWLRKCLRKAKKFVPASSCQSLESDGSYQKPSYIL
Chain of human RAR-related Orphan Receptor beta (RORb), RORB (gene 6096) (Q92753 whole entry, looked up, the tested form may be a part): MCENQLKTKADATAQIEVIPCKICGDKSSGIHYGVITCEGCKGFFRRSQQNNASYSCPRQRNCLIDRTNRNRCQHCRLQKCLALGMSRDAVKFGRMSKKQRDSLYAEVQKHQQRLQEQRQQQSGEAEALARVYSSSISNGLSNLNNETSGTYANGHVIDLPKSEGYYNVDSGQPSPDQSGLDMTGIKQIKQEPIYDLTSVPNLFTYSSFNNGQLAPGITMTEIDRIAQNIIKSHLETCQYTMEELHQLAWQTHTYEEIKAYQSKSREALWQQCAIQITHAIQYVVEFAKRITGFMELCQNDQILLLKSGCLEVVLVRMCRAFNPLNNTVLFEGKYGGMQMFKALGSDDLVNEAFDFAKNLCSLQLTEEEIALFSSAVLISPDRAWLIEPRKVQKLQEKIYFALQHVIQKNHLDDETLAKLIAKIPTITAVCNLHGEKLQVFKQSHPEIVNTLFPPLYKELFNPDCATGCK
Chain of human Peroxisome Proliferator-activated Receptor alpha (PPARa), PPARA (gene 5465) (Q07869 whole entry, looked up, the tested form may be a part): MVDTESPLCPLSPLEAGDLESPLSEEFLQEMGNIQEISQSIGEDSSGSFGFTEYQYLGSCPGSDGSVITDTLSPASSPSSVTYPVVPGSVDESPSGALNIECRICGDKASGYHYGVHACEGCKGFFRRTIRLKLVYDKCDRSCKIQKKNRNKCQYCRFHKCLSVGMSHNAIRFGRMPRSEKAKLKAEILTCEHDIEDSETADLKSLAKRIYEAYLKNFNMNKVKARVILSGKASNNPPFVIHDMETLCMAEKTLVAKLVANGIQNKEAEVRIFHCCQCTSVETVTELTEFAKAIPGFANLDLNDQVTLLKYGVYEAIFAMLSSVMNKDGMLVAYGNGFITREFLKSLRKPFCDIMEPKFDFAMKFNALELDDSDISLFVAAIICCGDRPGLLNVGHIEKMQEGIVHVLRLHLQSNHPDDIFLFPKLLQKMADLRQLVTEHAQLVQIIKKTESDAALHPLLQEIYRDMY
Chain of Peroxisome proliferator-activated receptor gamma (Homo sapiens) (P37231 whole entry, looked up, the tested form may be a part): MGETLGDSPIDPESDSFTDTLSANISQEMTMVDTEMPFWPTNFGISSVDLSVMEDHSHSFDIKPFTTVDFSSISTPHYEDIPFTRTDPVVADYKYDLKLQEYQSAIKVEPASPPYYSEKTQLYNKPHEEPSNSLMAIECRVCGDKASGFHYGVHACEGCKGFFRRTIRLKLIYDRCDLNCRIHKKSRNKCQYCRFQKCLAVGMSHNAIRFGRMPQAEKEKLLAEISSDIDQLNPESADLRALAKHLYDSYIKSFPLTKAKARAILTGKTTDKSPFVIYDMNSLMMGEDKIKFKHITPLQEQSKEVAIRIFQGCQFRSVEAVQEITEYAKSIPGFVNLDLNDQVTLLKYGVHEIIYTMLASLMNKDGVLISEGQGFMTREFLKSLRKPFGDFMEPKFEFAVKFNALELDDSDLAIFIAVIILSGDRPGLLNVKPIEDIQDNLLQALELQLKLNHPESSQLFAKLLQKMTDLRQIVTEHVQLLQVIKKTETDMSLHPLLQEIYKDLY
Chain of human Retinoic Acid Receptor beta (RARb), RARB (gene 5915) (P10826 whole entry, looked up, the tested form may be a part): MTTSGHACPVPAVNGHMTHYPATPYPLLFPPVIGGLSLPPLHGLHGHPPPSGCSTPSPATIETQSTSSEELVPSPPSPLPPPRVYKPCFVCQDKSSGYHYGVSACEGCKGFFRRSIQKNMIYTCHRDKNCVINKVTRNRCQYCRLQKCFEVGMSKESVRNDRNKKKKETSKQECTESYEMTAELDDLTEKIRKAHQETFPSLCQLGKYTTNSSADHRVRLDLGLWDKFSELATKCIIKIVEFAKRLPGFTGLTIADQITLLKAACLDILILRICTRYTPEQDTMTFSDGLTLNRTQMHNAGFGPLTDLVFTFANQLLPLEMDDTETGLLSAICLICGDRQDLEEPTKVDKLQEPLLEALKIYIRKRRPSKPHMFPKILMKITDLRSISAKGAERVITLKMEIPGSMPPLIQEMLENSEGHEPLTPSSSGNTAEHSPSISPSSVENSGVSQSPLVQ
Chain of Nuclear receptor subfamily 1 group I member 2 (Homo sapiens) (O75469 whole entry, looked up, the tested form may be a part): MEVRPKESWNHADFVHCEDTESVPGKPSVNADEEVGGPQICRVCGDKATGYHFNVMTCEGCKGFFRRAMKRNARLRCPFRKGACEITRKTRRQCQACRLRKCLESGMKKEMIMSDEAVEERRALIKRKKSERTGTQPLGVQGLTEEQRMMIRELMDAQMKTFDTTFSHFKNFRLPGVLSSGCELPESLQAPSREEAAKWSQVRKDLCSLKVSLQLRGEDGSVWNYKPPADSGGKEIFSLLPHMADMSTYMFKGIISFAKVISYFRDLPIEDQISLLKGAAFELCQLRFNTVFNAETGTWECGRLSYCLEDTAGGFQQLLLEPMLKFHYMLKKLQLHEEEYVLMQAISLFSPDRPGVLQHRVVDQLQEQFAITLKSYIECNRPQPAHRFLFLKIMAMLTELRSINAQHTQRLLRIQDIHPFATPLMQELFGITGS
Chain of human RAR-related Orphan Receptor gamma (RORg), RORC (gene 6097) (P51449 whole entry, looked up, the tested form may be a part): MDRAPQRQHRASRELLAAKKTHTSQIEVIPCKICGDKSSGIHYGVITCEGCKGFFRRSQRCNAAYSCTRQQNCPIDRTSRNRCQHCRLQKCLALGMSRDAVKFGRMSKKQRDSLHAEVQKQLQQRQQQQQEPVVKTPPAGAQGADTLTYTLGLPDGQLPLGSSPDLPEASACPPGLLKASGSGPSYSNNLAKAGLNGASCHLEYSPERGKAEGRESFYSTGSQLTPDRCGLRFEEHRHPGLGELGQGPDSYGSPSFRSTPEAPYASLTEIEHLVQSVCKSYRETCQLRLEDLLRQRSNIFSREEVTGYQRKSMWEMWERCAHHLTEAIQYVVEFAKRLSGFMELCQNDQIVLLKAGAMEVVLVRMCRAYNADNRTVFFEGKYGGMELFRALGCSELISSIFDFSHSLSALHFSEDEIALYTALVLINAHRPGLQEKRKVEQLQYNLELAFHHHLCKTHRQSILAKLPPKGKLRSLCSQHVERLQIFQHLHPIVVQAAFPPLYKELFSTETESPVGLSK
Chain of human Retinoic Acid Receptor gamma (RARg), RARG (gene 5916) (P13631 whole entry, looked up, the tested form may be a part): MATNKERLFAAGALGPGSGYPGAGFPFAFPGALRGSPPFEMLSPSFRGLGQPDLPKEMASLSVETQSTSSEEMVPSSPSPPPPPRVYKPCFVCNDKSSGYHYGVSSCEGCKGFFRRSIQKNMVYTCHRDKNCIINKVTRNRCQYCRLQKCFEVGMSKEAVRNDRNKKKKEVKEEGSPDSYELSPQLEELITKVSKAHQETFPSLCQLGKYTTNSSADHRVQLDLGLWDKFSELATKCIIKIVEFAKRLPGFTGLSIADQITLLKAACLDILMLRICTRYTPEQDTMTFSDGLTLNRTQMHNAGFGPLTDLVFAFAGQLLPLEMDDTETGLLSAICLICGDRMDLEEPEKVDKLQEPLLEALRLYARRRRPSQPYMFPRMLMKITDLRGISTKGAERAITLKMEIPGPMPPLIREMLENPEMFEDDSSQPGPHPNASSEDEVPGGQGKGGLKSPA
Chain of Retinoic acid receptor RXR-alpha (Homo sapiens) (P19793 whole entry, looked up, the tested form may be a part): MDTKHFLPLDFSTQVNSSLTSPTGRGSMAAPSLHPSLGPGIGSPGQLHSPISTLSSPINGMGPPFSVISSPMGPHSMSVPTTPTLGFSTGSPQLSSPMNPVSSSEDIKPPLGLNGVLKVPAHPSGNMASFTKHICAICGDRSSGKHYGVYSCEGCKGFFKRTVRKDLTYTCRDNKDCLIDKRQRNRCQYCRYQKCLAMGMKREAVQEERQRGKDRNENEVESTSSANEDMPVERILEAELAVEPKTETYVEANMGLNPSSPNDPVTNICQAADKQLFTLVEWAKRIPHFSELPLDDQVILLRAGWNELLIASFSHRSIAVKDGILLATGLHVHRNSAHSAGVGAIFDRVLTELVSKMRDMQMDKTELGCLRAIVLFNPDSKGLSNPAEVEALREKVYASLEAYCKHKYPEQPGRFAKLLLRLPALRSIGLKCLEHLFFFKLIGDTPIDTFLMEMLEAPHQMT
Chain of human Thyroid Receptor alpha (THRa1), THRA (gene 7067) (P10827 whole entry, looked up, the tested form may be a part): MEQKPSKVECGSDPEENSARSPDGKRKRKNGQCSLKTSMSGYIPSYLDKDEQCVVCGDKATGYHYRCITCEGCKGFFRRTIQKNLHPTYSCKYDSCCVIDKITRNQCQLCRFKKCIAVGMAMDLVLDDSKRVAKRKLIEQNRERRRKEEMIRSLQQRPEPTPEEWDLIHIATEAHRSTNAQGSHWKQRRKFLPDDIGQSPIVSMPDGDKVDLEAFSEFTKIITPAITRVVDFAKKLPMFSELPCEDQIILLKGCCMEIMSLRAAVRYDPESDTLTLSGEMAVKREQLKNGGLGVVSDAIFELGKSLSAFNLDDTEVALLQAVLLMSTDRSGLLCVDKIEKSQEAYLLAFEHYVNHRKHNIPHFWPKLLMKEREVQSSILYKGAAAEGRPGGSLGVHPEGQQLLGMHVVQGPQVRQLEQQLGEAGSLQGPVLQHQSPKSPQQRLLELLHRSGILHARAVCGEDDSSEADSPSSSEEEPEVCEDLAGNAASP

CCOC(=O)c1ccccc1C(=O)OCC
inactive: [1] | [2] | [3] | [4] | [5] | [6] | [7] | [8] | [9] | [10] | [11] | [12]

Nc1cc2c3c(c1)C(c1ccccc1)=N[C@@H](NC(=O)c1cccnc1)C(=O)N3CC2
inactive: [1] | [2] | [3] | [4] | [6] | [14] | [8] | [15] | [9] | [10] | [11] | [12]
active: [13] 48.4 µM | [7] 11.2 µM

c1nc[nH]n1
inactive: [1] | [2] | [3] | [4] | [6] | [13] | [7] | [9] | [10] | [11] | [12]

C=CC(=O)OCC(CC)(COC(=O)C=C)COC(=O)C=C
inactive: [3] | [16] | [17] | [15] | [18] | [19]
active: [1] 2.55 µM | [2] 2.41 µM | [4] 2.71 µM | [6] 1.7 µM | [13] 24.3 µM | [7] 0.793 µM | [9] 2.37 µM | [10] 5.88 µM | [11] 2.66 µM | [12] 1.9 µM

O=C(O)C(F)(F)C(F)(F)C(=O)O
inactive: [1] | [2] | [3] | [16] | [4] | [5] | [20] | [6] | [13] | [7] | [17] | [14] | [8] | [15] | [19] | [9] | [10] | [11] | [12]

CCCCCCCc1ccc(O)cc1
active: [1] 35.1 µM | [2] 31.5 µM | [4] 37.3 µM | [6] 14.3 µM | [13] 24.3 µM | [7] 11.1 µM | [9] 35.2 µM | [10] 35.7 µM | [11] 37.6 µM | [12] 29.1 µM
inactive: [3] | [16] | [5] | [20] | [13] | [7] | [17] | [14] | [8] | [15] | [19]

CCCN(CCC)c1c([N+](=O)[O-])cc(C(C)C)cc1[N+](=O)[O-]
active: [1] 25.8 µM | [2] 32.1 µM | [6] 20 µM | [7] 1.49 µM | [11] 32 µM | [12] 20 µM
inactive: [3] | [16] | [4] | [5] | [20] | [13] | [17] | [15] | [19] | [9] | [10]
